Measurements: PubChem BioAssay (Tox21)
Results filed as inconclusive are left out. A call without a number means that no potency is given here. Unmarked numbers belong to inactive results. Calls of active or inactive are those of the source. Unless noted, calls follow the shape of the dose curve; as a rule, active = well fitted curve in the direction sought with a large enough effect in the repeat runs; inconclusive = weak or mixed curves; inactive = no such curve, though single readings can be large; an effect the other way counts as inactive or inconclusive.

Key:
[1] = qHTS assay to identify small molecule agonists of the vitamin D receptor (VDR) signaling pathway - cell viability counter screen (AID 743224); also: nearly all actives have a fitted effect of over 50% in size; also: potency is read from the fitted curve at half-maximal effect
How it was run: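 Cytotoxicity counter screen: VDR-bla cells, 16 h compound exposure at 37C, 5% CO2; CellTiter-Glo luminescence, 30 min RT, same wells as bla read.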

[2] = qHTS assay to identify small molecule antagonists of the vitamin D receptor (VDR) signaling pathway - cell viability counter screen (AID 743225); also: nearly all actives have a fitted effect of over 50% in size
How it was run: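 Viability counter screen run in the same wells as the beta-lactamase reporter assay: HEK 293T VDR-UAS-bla cells, 16 h compound exposure at 37C with 3 nM (final) 1-alpha,25-dihydroxyvitamin D3. CellTiter-Glo luminescence, 30 min, room temperature.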

[3] = qHTS assay to identify small molecule agonists of the NFkB signaling pathway - cell viability counter screen (AID 1159515; calls by dose curve; also: series mostly up to about 61 µM; nearly all actives have a fitted effect of over 55% in size)
How it was run: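 ME-180 NFkB-bla cells, 2,000/well; overnight attach; compound 5 hr, 37 C/5% CO2; LiveBLAzer substrate 1.5 hr RT; then CellTiter-Glo in same wells, 30 min RT, luminescence read.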

[4] = qHTS assay to identify small molecule agonists of the endoplasmic reticulum stress response signaling pathway (AID 1159516; active = well fitted activation curve with a large enough effect in the signal ratio in the repeat runs, not every such curve was filed as active; the % refers to the signal ratio)
How it was run: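 HeLa ESRE-bla reporter line; cpd 5 h, 37 C/5% CO2; LiveBLAzer B/G FRET substrate 2 h RT; ex 405, em 460/530 nm.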

[5] = qHTS assay to identify small molecule antagonists of the retinoid-related orphan receptor gamma (ROR-gamma) signaling pathway - cell viability counter screen (AID 1159520); also: nearly all actives have a fitted effect of over 50% in size
How it was run: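 Tet-on ROR gamma CHO cells were given compounds for 2 hr, then doxycycline hyclate at 1 uM final, and incubated 16 hr at 37 C. Viability was measured as ATP content by CellTiter-Glo luminescence.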

[6] = target: Nuclear receptor ROR-gamma (Homo sapiens) (UniProt P51449); assay: qHTS assay to identify small molecule antagonists of the retinoid-related orphan receptor gamma (ROR-gamma) signaling pathway (AID 1159521;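 also: CHO cells with doxycycline inducible ROR-gamma driving an RORE luciferase reporter; top concentration of the series differs between compounds; nearly all actives have a fitted effect of over 50% in size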)
How it was run: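 Luminescence readout (ONE-Glo, 30 min RT) after 16 h doxycycline induction; loss of signal scored as antagonism. CHO cells with TET-inducible RORγ and RORE-LUC reporter; compounds added 2 h before 1 uM final doxycycline.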

[7] = qHTS assay to identify small molecule agonists of the AP-1 signaling pathway - cell viability counter screen (AID 1159525; calls by dose curve; also: nearly all actives have a fitted effect of over 55% in size)
How it was run: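 Same-well cytotoxicity counter screen of the Tox21 10K library in ME-180 cells. The readout is ATP-dependent luminescence after 5 h compound treatment. Data are normalised to DMSO and tetra n-octyl ammonium bromide controls.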

[8] = qHTS assay to identify small molecule agonists of the AP-1 signaling pathway (AID 1159526; calls by dose curve)
[9] = target: Retinoic acid receptor RXR-alpha (Homo sapiens) (UniProt P19793); assay: qHTS assay to identify small molecule agonists of the RXR signaling pathway (AID 1159527; calls by dose curve; also: nearly all actives have a fitted effect of over 35% in size)
Chain of Retinoic acid receptor RXR-alpha (Homo sapiens) (P19793 whole entry, looked up): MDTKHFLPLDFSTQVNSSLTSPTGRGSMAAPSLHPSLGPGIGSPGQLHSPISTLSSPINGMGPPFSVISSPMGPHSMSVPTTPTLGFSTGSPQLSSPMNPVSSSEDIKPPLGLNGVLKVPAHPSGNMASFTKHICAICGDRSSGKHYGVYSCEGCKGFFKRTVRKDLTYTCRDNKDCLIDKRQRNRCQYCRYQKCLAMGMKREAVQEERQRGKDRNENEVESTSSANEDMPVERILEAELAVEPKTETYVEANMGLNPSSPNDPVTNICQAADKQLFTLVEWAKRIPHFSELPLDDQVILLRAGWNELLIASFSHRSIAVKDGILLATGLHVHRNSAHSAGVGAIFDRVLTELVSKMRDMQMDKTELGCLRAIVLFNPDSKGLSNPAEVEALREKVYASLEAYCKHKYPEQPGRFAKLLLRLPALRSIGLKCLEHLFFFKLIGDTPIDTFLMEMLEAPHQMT
How it was run: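 Agonist mode; 9-cis retinoic acid positive control. HEK 293T UAS-bla reporter cells, 2% charcoal-stripped FBS, 16 hr compound exposure at 37 C/5% CO2. LiveBLAzer B/G FRET substrate 2 hr RT; ex 405, em 460/530 nm.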

[10] = qHTS assay to identify small molecule agonists of the RXR signaling pathway - cell viability counter screen (AID 1159529); also: nearly all actives have a fitted effect of over 50% in size; also: potency is read from the fitted curve at half-maximal effect
How it was run: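 Luminescence from CellTiter-Glo (30 min, RT) measured viability in the same wells as the beta-lactamase reporter readout. Cells: GeneBLAzer RXR-alpha HEK 293T, 2% charcoal-stripped FBS. Compound exposure 16 hr, 37 C.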

[11] = qHTS assay to identify small molecule antagonists of the retinoid acid receptor (RAR) signaling pathway - cell viability counter screen (AID 1159551); also: nearly all actives have a fitted effect of over 35% in size
How it was run: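 C3RL4 RARE-luciferase line; cpds + retinol 1 uM final, 6 h, 37 C/5% CO2; CellTiter-Glo ATP luminescence, 30 min RT.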

[12] = qHTS assay to identify small molecule antagonists of the retinoic acid receptor (RAR) signaling pathway (AID 1159552; also: nearly all actives have a fitted effect of over 50% in size; also: potency is read from the fitted curve at half-maximal effect)
How it was run: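 Luminescence from a RARE luciferase reporter in C3RL4 cells served as read-out. Cells received compounds together with 1 uM final retinol and incubated 6 hr at 37 C before detection reagent was added for 30 min at room temperature.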

[13] = qHTS assay to identify small molecule agonists of the retinoic acid receptor (RAR) signaling pathway (AID 1159553); also: potency is read from the fitted curve at half-maximal effect
How it was run: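 RARE-luc C3RL4 cells; overnight attachment 37 C/5% CO2; compound (DMSO) 6 hr; luciferase reagent, 30 min RT; luminescence read-out.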

[14] = qHTS assay to identify small molecule agonists of the endoplasmic reticulum stress response signaling pathway - cell viability counter screen (AID 1159517; calls by dose curve)
How it was run: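 Steps: seed 1,500 ESRE-bla HeLa cells per well; incubate overnight at 37 C, 5% CO2; add compounds in DMSO for 5 hr; run FRET substrate 2 hr RT; add CellTiter-Glo, wait 30 min, read luminescence.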

Compound	Potency [1]	Potency [2]	Potency [3]	Potency [4]	Potency [5]	Potency [6]	Potency [7]	Potency [8]	Potency [9]	Potency [10]	Potency [11]	Potency [12]	Potency [13]	Potency [14]
[O]=[Cr][O][Cr]=[O]	inactive	inactive	inactive	inactive	inactive	inactive	inactive	inactive	inactive	inactive	inactive	inactive	inactive	–
CCNc1nc(NC(C)C(C)C)nc(SC)n1 (stereo unspecified)	inactive	inactive	inactive	inactive	–	–	inactive	inactive	inactive	inactive	inactive	inactive	inactive	inactive
O=[N+]([O-])[O-].[Tl+]	–	inactive	inactive	inactive	–	–	–	inactive	inactive	–	inactive	–	inactive	inactive
CC(=O)C(Cl)C(=O)N(C)C (stereo unspecified)	inactive	inactive	inactive	inactive	–	–	inactive	inactive	inactive	inactive	inactive	–	–	inactive
C[N+]1(C)[C@@H]2CC[C@H]1CC(OC(=O)C(CO)c1ccccc1)C2 (stereo partly specified)	–	inactive	inactive	inactive	–	–	inactive	inactive	inactive	inactive	inactive	inactive	inactive	inactive
CC(=O)[O-].CC(=O)[O-].CC(=O)[O-].[Cr+3]	inactive	inactive	inactive	inactive	–	–	inactive	–	inactive	inactive	inactive	–	–	inactive
Nc1ccccc1-c1ccccc1	inactive	inactive	inactive	inactive	inactive	inactive	inactive	inactive	–	21.7 µM (active)	inactive	inactive	inactive	–
CC1CCCC1	inactive	inactive	inactive	inactive	inactive	inactive	inactive	–	–	inactive	inactive	inactive	–	–
FC(F)C(F)(F)OCC(Cn1cncn1)c1ccc(Cl)cc1Cl (stereo unspecified)	–	inactive	inactive	inactive	–	–	inactive	inactive	inactive	48.7 µM (active)	inactive	24.2 µM (active)	inactive	inactive
O=Cc1ccccc1	–	–	inactive	inactive	inactive	inactive	inactive	inactive	inactive	inactive	inactive	inactive	inactive	–
C=CCBr	inactive	inactive	inactive	inactive	–	–	inactive	inactive	inactive	inactive	inactive	–	–	inactive
O=C(CCCCl)c1ccc(F)cc1	inactive	inactive	inactive	inactive	–	–	inactive	inactive	inactive	inactive	inactive	inactive	26.6 µM (active)	inactive
C=CC(=C)C	inactive	inactive	inactive	inactive	inactive	inactive	inactive	inactive	inactive	inactive	inactive	inactive	inactive	–
CN(C)c1ccc(N)cc1	42.6 µM (active)	–	inactive	inactive	–	–	inactive	–	–	42.6 µM (active)	–	inactive	0.596 µM (active)	inactive
COc1ccc2c(c1OC)C(=O)O[C@@H]2[C@H]1c2cc3c(cc2CCN1C)OCO3	inactive	inactive	inactive	inactive	inactive	inactive	inactive	inactive	inactive	inactive	inactive	–	–	–
